Data on 6 compounds can be found in PubChem BioAssay (EPA / NIEHS).

Usually AC50 stands for the concentration at which the activity in the assay is half-maximal.

Records with an inconclusive call do not appear. The source made the active and inactive calls. The calls were made as follows, unless noted: active = hit-call score of the fitted dose curve at least 0.9, where 1 is the maximum; inactive = score below 0.9.

A short description of experiment [1]: ATG_PBREM_CIS: Attagene CIS-FACTORIAL HepG2 Assay for human Phenobarbital-responsive Enhancer Module (PBREM) (AID 2282955). Particulars: HepG2 PBREM cis-reporter, Attagene multiplexed transcription; actives raise or lower the signal. The essentials:
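Fluorescence of labelled reporter cDNA fragments, resolved by capillary electrophoresis, gives mRNA induction in transfected HepG2 cells treated for 24 h; DMSO serves as negative control and baseline.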

In experiment [2] the target is Paired box protein Pax-6 (Homo sapiens) (UniProt P26367). The experiment can be described thus: ATG_Pax6_CIS: Attagene CIS-FACTORIAL HepG2 Assay for human Paired Box 6 (PAX6) (AID 2282956). Particulars: HepG2 CIS-FACTORIAL PAX6 reporter transcription, RNA readout; actives raise or lower the signal. The essentials: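 Multiplexed cis-reporter HepG2 system; 24 h treatment; reporter mRNA read by RT-PCR/CE fluorescence; bidirectional fit vs DMSO.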

Experiment [3] in a line: ATG_PXRE_CIS: Attagene CIS-FACTORIAL HepG2 Assay for human Pregnane X Receptor Element (PXRE) (AID 2282957). Particulars: HepG2 Attagene CIS-FACTORIAL PXRE reporter, mRNA; actives raise or lower the signal. The essentials:
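Multiplexed cis-reporter assay in transiently transfected human HepG2 cells; 24 h chemical exposure. Reporter transcripts quantified by RT-PCR with fluorescent labeling and capillary electrophoresis.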

Experiment [4] can be described thus: ATG_PPRE_CIS: Attagene CIS-FACTORIAL HepG2 Assay for human Peroxisome Proliferator-activated Response Element (PPRE) (AID 2282958). Particulars: HepG2 PPRE cis-element reporter, Attagene transcription factor profiling; actives raise or lower the signal. A digest of the protocol:
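Cells are first transfected transiently with the multiplexed reporter library, then dosed for 24 h. Total RNA is reverse-transcribed, amplified, fluorescently end-labeled and HpaI-cut before capillary electrophoresis; activity is fitted bidirectionally against DMSO controls.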

Experiment [5] can be described thus: ATG_RORE_CIS: Attagene CIS-FACTORIAL HepG2 Assay for human RAR-related Orphan Receptor Element (RORE) (AID 2282959). Particulars: HepG2 Attagene cis-factorial RORE reporter, mRNA; actives raise or lower the signal. A digest of the protocol: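 Cells were HepG2 carrying transfected cis-regulated reporter constructs, dosed for 24 hours. Total RNA was reverse-transcribed and reporter cDNA amplified, fluorescently labeled and sized by capillary electrophoresis. Activity was fitted bidirectionally relative to DMSO.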

A short description of experiment [6]: ATG_Sox_CIS: Attagene CIS-FACTORIAL HepG2 Assay for human SRY-box transcription factor (SOX) (AID 2282960). Particulars: HepG2 Attagene cis-factorial SOX reporter, mRNA; actives raise or lower the signal. A digest of the protocol: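 Transient MRTU transfection of HepG2; 24 h compound incubation; TriZol RNA, oligo(dT) RT, PCR, 6-FAM primer extension, HpaI cut, CE. Bidirectional fit, DMSO = baseline.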

The target of experiment [7] is Transcription factor Sp1 (Homo sapiens) (UniProt P08047). The experiment can be described thus: ATG_Sp1_CIS: Attagene CIS-FACTORIAL HepG2 Assay for human Specificity Protein 1 (Sp1) (AID 2282961). Particulars: HepG2 Sp1 cis-reporter transcription, actives raise or lower the signal. A digest of the protocol:
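Endogenous Sp1 activity was gauged in human liver HepG2 cells bearing transfected reporter units under a cis-regulating promoter. After 24 h dosing, reporter mRNA was quantified by RT-PCR with capillary electrophoresis, and activity fitted bidirectionally versus DMSO.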

Experiment [8] in a line: ATG_SREBP_CIS: Attagene CIS-FACTORIAL HepG2 Assay for human Sterol Regulatory Element Binding (SREBP) (AID 2282962). The settings on record: HepG2 Attagene cis-factorial SREBP reporter, mRNA; actives raise or lower the signal. A digest of the protocol:
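mRNA induction of transfected cis-promoter reporters in HepG2 cells, 24 h post-dose. Detection: RT-PCR with 6-FAM-labelled products, HpaI digest, capillary electrophoresis. DMSO served as negative control and baseline.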

The target in experiment [9] is Signal transducer and activator of transcription 3 (Homo sapiens) (UniProt P40763). The experiment can be described thus: ATG_STAT3_CIS: Attagene CIS-FACTORIAL HepG2 Assay for human Signal Transducer and Activator of Transcription 3 (STAT3) (AID 2282963). Particulars: HepG2, Attagene cis-factorial STAT3 reporter transcription; actives raise or lower the signal. The essentials: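 HepG2 cells transiently transfected with multiple cis-element-driven reporter units report endogenous transcription factor activity. After 24 h compound exposure, reporter mRNA is measured by RT-PCR, 6-FAM labelling, HpaI digestion and capillary electrophoresis. Fitted bidirectionally versus DMSO.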

Experiment [10] in a line: ATG_TA_CIS: Attagene CIS-FACTORIAL HepG2 Assay for human TA Basal Promoter (AID 2282964). Particulars: HepG2 Attagene CIS-factorial TA basal promoter reporter; actives raise or lower the signal. A digest of the protocol: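 Background internal-marker endpoint from a 52-component HepG2 cis-reporter panel. Cells treated 24 h; reporter transcripts quantified via RT-PCR and CE fluorescence against DMSO baseline.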

Experiment [11] is described as follows: ATG_TCF_b_cat_CIS: Attagene CIS-FACTORIAL HepG2 Assay for human T-Cell-Factor with beta-catenin (TCF/b-cat) (AID 2282965). Particulars: HepG2 TCF/beta-catenin cis-reporter transcription, actives raise or lower the signal. The essentials: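 Cells of the HepG2 line carry transiently transfected reporter units whose promoters respond to endogenous factors. Twenty-four hours post-dosing, reporter mRNA induction is measured by fluorescent RT-PCR and capillary electrophoresis, with DMSO as baseline.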

Experiment [12] in a line: ATG_TAL_CIS: Attagene CIS-FACTORIAL HepG2 Assay for human TAL Basal Promoter (AID 2282966).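 Also: background control endpoint measuring basal TAL promoter reporter mRNA not a specific factor.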 The settings on record: HepG2 Attagene cis-factorial TAL promoter reporter; actives raise or lower the signal. The essentials:
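Steps: transfect HepG2 with multiple reporter transcription units; dose 24 h; isolate RNA, reverse-transcribe, PCR-amplify, label with 6-FAM, digest with HpaI; resolve by capillary electrophoresis. Bidirectional fitting against DMSO baseline.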

Experiment [13] in a line: ATG_TGFb_CIS: Attagene CIS-FACTORIAL HepG2 Assay for human Transforming Growth Factor (TGF) (AID 2282967). Particulars: HepG2 Attagene CIS TGFb reporter, mRNA transcription; actives raise or lower the signal. The essentials: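 Liver HepG2 line, cis-factorial reporter panel, 24 h dosing. Quantitation: RT-PCR products labeled with 6-FAM, cut with HpaI, resolved by capillary electrophoresis; DMSO-referenced bidirectional analysis.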

Experiment [14] can be described thus: ATG_VDRE_CIS: Attagene CIS-FACTORIAL HepG2 Assay for human Vitamin D Receptor Element (VDRE) (AID 2282968). Particulars: HepG2 VDRE cis-reporter transcription, actives raise or lower the signal. A digest of the protocol:
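Transiently transfected HepG2 cells carrying cis-regulated reporter transcription units were exposed for 24 h. Reporter mRNA was measured by RT-PCR with fluorescent labelling and capillary electrophoresis, and fitted in both directions against DMSO.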

Experiment [15] concerns the target Nuclear receptor subfamily 1 group I member 3 (Homo sapiens) (UniProt Q14994). The experiment can be described thus: ATG_CAR_TRANS: Attagene TRANS-FACTORIAL HepG2 Assay for human Constitutive Androstane Receptor (CAR) (AID 2282969; active = hit-call score of the fitted dose curve at least 0.9, where 1 is the maximum;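 also: activators raise reporter mRNA above DMSO so AC50 marks induction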). Particulars: HepG2 Attagene TRANS-FACTORIAL CAR reporter. A digest of the protocol:
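HepG2 cells transiently transfected with GAL4-UAS reporter units; TRANS format reads activity of exogenous chimeric NR-Gal4 protein. After 24 h dosing, reporter mRNA quantified by RT-PCR, 6-FAM labelling and capillary electrophoresis; gain of signal fitted against DMSO.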

The target of experiment [16] is Estrogen receptor (Homo sapiens) (UniProt P03372). The experiment can be described thus: ATG_ERa_TRANS: Attagene TRANS-FACTORIAL HepG2 Assay for human Estrogen Receptor alpha (ERa) (AID 2282970; active = hit-call score of the fitted dose curve at least 0.9, where 1 is the maximum). The settings on record: HepG2 Attagene TRANS ERa GAL4 reporter, mRNA. A digest of the protocol:
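Multiplexed cell-based reporter format in HepG2: chimeric ERa-Gal4 protein drives GAL4-UAS reporter transcription. Fluorescent reporter mRNA quantified by capillary electrophoresis 24 hours after dosing; endpoint fitted as signal gain against DMSO.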

Experiment [17] addresses X-box-binding protein 1 (Homo sapiens) (UniProt P17861). The experiment can be described thus: ATG_Xbp1_CIS: Attagene CIS-FACTORIAL HepG2 Assay for human X-box Binding Protein 1 (XBP1) (AID 2282972). Particulars: HepG2 XBP1 cis-element reporter, Attagene multiplex; actives raise or lower the signal. The essentials:
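Fluorescence-labelled cDNA fragments from reporter transcripts, separated by capillary electrophoresis, give the signal. Source: HepG2 cells transfected with promoter-driven reporter units, harvested 24 h post-dose. DMSO served as reference for bidirectional curve fitting.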

Experiment [18] deals with Androgen receptor (Homo sapiens) (UniProt P10275). The experiment can be described thus: ATG_AR_TRANS: Attagene TRANS-FACTORIAL HepG2 Assay for human Androgen Receptor (AR) (AID 2282973; active = hit-call score of the fitted dose curve at least 0.9, where 1 is the maximum). The settings on record: HepG2 Attagene TRANS-FACTORIAL AR reporter transcription. The essentials:
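Chimeric nuclear receptor–Gal4 activity was assessed in human HepG2 hepatocytes after 24 h chemical dosing. Induced reporter mRNA was detected via labelled RT-PCR fragments on capillary electrophoresis, and gain of signal was analysed against DMSO.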

The nature of experiment [19]: ATG_M_19_TRANS: Attagene TRANS-FACTORIAL HepG2 Assay for M19 Transcription Factor (Internal Marker) (AID 2282974; active = hit-call score of the fitted dose curve at least 0.9, where 1 is the maximum). The settings on record: HepG2 Attagene TRANS-FACTORIAL M19 internal marker reporter. A digest of the protocol: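 Cells: human HepG2, transiently transfected with multiplexed reporter transcription units. Exposure: 24 h. Detection: RT-PCR of reporter mRNA with capillary electrophoresis. Analysis: gain-of-signal vs DMSO.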

Experiment [20] concerns the target Steroid hormone receptor ERR1 (Homo sapiens) (UniProt P11474). The experiment can be described thus: ATG_ERRa_TRANS: Attagene TRANS-FACTORIAL HepG2 Assay for human Estrogen-Related Receptor alpha (ERRa) (AID 2282971; active = hit-call score of the fitted dose curve at least 0.9, where 1 is the maximum). Particulars: HepG2 Attagene TRANS reporter, ERRa transactivation. A digest of the protocol:
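Signal gain relative to DMSO for an ERRa-Gal4 chimeric receptor, read as reporter mRNA by RT-PCR/capillary electrophoresis. Human HepG2 liver cells, transient multiplex reporter transfection, 24 h chemical exposure.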

Chain of Estrogen receptor (Homo sapiens) (P03372 whole entry, looked up, the tested form may be a part): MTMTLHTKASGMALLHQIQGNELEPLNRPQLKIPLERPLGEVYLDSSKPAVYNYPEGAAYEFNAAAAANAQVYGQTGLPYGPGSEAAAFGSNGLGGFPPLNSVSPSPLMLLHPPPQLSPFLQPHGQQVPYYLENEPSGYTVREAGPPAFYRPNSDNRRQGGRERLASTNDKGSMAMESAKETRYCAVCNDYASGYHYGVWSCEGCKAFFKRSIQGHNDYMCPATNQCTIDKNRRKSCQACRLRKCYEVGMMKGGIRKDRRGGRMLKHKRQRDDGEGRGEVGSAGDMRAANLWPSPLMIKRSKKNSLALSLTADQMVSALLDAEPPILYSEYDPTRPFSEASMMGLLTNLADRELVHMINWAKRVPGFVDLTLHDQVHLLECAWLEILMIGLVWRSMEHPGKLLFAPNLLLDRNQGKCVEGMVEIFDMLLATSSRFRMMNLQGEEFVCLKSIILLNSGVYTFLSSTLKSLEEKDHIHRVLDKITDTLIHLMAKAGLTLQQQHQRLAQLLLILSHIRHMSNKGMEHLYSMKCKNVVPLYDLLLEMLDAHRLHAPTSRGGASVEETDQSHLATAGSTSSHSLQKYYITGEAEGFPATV
Chain of Androgen receptor (Homo sapiens) (P10275 whole entry, looked up, the tested form may be a part): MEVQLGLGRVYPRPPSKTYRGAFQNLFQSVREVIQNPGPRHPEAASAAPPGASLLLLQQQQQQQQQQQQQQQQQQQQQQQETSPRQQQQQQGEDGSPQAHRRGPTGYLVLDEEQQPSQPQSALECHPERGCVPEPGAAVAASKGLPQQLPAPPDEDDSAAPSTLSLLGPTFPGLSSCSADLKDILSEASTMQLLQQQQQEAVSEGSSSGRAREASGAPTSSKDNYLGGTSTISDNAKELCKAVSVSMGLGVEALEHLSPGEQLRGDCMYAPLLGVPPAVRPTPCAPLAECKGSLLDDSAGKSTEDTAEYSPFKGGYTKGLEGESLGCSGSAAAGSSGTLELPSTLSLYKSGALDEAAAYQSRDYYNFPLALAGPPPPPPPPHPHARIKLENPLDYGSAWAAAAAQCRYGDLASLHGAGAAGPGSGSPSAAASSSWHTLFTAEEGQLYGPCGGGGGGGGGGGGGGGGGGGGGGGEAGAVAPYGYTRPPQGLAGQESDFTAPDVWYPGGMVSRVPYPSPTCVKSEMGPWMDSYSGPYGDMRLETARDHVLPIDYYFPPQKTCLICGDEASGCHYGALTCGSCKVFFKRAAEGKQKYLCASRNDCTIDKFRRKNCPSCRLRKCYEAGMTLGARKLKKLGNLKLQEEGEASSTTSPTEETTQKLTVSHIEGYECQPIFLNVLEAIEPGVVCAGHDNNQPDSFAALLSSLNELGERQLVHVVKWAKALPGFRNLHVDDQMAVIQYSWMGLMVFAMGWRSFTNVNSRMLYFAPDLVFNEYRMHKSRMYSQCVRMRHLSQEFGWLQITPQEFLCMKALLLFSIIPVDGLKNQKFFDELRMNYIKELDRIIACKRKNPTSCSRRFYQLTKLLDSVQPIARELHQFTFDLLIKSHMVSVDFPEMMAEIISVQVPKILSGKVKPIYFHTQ
Chain of Transcription factor Sp1 (Homo sapiens) (P08047 whole entry, looked up): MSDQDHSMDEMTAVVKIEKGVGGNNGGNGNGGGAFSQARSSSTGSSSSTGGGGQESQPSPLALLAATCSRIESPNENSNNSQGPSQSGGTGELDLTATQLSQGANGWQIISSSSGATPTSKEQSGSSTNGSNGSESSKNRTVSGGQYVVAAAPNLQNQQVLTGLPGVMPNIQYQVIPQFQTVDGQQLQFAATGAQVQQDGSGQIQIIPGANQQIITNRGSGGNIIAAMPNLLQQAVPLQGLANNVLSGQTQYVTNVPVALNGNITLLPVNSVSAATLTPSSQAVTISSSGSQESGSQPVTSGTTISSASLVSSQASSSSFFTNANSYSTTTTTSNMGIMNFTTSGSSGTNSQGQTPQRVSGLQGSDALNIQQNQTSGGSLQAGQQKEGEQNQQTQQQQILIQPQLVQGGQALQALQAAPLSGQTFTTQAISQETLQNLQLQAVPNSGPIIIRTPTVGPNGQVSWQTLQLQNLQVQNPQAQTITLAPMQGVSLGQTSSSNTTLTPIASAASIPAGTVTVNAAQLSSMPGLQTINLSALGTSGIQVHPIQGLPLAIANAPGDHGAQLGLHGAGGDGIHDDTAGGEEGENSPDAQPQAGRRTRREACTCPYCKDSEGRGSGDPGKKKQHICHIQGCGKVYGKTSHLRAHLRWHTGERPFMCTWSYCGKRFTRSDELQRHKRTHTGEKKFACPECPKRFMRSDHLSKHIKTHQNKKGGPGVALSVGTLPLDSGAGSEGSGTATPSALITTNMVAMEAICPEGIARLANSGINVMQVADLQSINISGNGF
Chain of X-box-binding protein 1 (Homo sapiens) (P17861 whole entry, looked up, the tested form may be a part): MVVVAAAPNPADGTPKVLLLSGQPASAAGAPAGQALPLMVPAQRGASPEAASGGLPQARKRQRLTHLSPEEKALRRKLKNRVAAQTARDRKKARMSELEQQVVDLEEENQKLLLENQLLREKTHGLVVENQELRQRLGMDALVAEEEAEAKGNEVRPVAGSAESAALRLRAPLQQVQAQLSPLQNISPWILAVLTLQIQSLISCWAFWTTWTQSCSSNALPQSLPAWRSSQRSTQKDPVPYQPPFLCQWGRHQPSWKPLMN
Chain of Signal transducer and activator of transcription 3 (Homo sapiens) (P40763 whole entry, looked up): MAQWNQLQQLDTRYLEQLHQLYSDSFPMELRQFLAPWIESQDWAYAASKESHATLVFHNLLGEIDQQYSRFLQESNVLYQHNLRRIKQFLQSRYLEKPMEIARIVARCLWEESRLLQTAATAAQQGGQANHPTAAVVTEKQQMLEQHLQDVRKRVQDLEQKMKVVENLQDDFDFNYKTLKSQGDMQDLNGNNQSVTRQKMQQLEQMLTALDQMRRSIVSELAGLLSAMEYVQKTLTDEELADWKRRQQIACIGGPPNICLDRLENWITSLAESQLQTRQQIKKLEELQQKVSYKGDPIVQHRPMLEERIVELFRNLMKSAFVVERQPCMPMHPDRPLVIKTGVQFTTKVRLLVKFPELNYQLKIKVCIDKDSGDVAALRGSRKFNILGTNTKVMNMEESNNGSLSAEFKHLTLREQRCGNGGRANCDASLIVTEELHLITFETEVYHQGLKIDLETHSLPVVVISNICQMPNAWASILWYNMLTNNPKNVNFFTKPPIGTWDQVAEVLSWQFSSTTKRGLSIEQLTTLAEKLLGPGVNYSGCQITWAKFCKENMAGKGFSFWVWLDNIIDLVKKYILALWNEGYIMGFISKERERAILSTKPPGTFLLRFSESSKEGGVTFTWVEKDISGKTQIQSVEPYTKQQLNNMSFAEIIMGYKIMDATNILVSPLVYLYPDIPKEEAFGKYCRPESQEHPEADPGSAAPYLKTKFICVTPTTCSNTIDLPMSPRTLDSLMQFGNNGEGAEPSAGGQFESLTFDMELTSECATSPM
Chain of Paired box protein Pax-6 (Homo sapiens) (P26367 whole entry, looked up): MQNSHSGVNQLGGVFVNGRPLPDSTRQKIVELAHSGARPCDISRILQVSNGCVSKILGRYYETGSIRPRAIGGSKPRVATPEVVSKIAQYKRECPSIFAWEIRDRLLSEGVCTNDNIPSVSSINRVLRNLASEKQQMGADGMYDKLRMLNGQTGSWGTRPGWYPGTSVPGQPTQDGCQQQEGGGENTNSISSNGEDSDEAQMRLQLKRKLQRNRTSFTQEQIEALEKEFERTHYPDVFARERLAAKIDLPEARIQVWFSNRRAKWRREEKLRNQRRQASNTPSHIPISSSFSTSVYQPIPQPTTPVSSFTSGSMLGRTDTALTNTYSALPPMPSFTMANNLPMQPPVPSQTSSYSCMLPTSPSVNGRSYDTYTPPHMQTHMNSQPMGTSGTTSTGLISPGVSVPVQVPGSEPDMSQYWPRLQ
Chain of Nuclear receptor subfamily 1 group I member 3 (Homo sapiens) (Q14994 whole entry, looked up, the tested form may be a part): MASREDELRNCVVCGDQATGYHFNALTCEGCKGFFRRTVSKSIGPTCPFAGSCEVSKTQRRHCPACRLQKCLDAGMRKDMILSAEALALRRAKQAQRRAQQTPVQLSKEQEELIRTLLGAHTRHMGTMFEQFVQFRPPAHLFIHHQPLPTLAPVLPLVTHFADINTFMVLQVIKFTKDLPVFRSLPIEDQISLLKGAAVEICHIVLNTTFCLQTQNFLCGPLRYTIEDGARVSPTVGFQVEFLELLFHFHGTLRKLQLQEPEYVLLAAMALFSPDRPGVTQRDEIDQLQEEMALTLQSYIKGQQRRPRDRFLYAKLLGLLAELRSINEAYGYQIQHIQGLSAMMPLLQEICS
Chain of Steroid hormone receptor ERR1 (Homo sapiens) (P11474 whole entry, looked up, the tested form may be a part): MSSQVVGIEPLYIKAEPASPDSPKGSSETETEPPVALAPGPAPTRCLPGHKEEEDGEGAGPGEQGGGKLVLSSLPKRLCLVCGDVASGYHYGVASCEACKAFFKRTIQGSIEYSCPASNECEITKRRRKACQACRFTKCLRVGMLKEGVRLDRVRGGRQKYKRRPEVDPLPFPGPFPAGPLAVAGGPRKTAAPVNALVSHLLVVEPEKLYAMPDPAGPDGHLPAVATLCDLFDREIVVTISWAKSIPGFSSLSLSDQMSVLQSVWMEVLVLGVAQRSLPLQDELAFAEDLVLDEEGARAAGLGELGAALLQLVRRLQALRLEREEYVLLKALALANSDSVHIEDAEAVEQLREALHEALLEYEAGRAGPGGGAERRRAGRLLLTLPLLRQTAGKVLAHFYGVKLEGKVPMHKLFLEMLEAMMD

As to `CCCCC(CC)COP(=O)(Oc1ccccc1)Oc1ccccc1` (configuration not stated), the result in [1], in experiment [5], in experiment [6], in experiment [9], in [11] and in experiment [12] was inactive. The compound was called inactive in [13], in experiment [15], in experiment [18] and in experiment [19]. The AC50 in [2] was 100 µM (active); in experiment [3] it was 0.516 µM (active); in experiment [4], 37.7 µM (active); in experiment [7] it was 126 µM (active); in experiment [8] it was 35.4 µM (active); in experiment [10], 55.3 µM (active). The figures for the AC50 in experiment [14], in [16] and in experiment [17] were 0.866 µM (active), 1.16 µM (active) and 100 µM (active), respectively.
In the case of `C=CC(=O)OCC(CC)(COC(=O)C=C)COC(=O)C=C`, the outcome in experiment [1], in [3], in experiment [4], in experiment [5], in experiment [6] and in experiment [9] was inactive. Further, the result in experiment [10], in experiment [11], in experiment [12], in experiment [16], in [20] and in experiment [17] was inactive. Besides, in experiment [18], the compound was classed as inactive. The concentration at half-maximal activity (AC50) in [2] is 15.5 µM (active); in [7] it was 26.2 µM (active); in experiment [8], 27 µM (active); in [13], 49.4 µM (active); in experiment [14] it was 3.37 µM (active).
Consider `N#C/C=C/c1ccccc1`, for which the outcome in [1], in experiment [2], in [3], in [4], in experiment [5] and in experiment [6] was inactive. Also, the compound was called inactive in [7], in experiment [8], in experiment [9], in experiment [10], in [11] and in [12]. For the same compound, the call in experiment [13], in experiment [14], in experiment [15], in experiment [17] and in experiment [18] was inactive.
Take `O=S1(=O)OCC2C(CO1)C1(Cl)C(Cl)=C(Cl)C2(Cl)C1(Cl)Cl` (configuration not stated): the outcome in experiment [1], in experiment [4], in experiment [5], in experiment [6], in experiment [9] and in [10] was inactive. The compound was called inactive in experiment [12], in experiment [13], in [15] and in [16]. The half-maximal activity concentration (AC50) in [2] is 100 µM (active); in [3], 1.58 µM (active); in experiment [7], 172 µM (active); in experiment [8], 100 µM (active); in experiment [11], 11.6 µM (active); in experiment [17] it was 167 µM (active).
In the case of `O=C(O)C=CC(F)(C(F)(F)F)C(F)(F)F`, the result in experiment [1], in [2], in experiment [3], in experiment [4], in experiment [5] and in experiment [6] was inactive. Besides, the call in experiment [7], in experiment [8], in experiment [9], in experiment [10], in experiment [11] and in experiment [12] was inactive. Also, the compound was classed as inactive in [13], in [14], in experiment [16], in [20], in experiment [17] and in experiment [18].
As to `CC(C)(C)c1ccccc1OP(=O)(Oc1ccccc1)Oc1ccccc1`, the result in [1], in [2], in [4], in [5], in [6] and in experiment [7] was inactive. Further, the compound was classed as inactive in experiment [9], in experiment [10], in experiment [11], in [12], in [13] and in experiment [14]. Moreover, the compound was called inactive in experiment [15], in [20], in experiment [17] and in [19]. The concentration at half-maximal activity (AC50) is 0.576 µM (active) in experiment [3], 11.8 µM (active) in experiment [8] and 5.03 µM (active) in [16].
